Shown are actives, neighbours in structure and some others; about 8.1% of the full set was active somewhere.
KB-3-1 tox: qHTS assay for MDR1-selective chemotherapeutics: Primary screen using the parental adenocarcinoma cell KB-3-1; AID 1347075, 2019; KB-3-1 viability, CellTiter-Glo ATP luminescence, 72 h; Potency, µM (titrated, usually from 46.1 µM), actives largely listed as cytotoxic; 400,000 tested, 1.4% active; also: % is scaled to controls: 0 for no effect and ±100 for the full control effect; nearly all actives have a fitted effect of over 60% in size
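Multi-concentration cytotoxicity screen in KB-3-1 cells grown in DMEM lacking phenol red with 10% FBS. After 72 h at 37 °C with compound, ATP-dependent luminescence was recorded.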
MCF10A rerep: A quantitative high throughput screen for small molecules that induce DNA re-replication in MCF 10a normal breast cells | MCF 10A DNA re-replication, Hoechst nuclear intensity, 48 h | Potency, µM (highest dose often 46.1 µM), for inactives: at the top dose activity, positive = re-replication, hits mostly activators | 350,000 tested, 2.9% active | AID 624296, 2012; also: % of control where 0% means no effect; nearly all actives have a fitted effect of over 50% in size
KB-V1 MDR tox: qHTS assay for MDR1-selective chemotherapeutics: Primary screen using the drug-selected MDR subline cells KB-V1; 400,000 tested, 3.4% active; KB-V1 MDR cells viability, CellTiter-Glo, 72 h; Potency, µM (top dose mostly 46.1 µM), most hits filed as cytotoxic; also: % is scaled to controls: 0 for no effect and ±100 for the full control effect; nearly all actives have a fitted effect of over 60% in size
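In this primary screen, KB-V1 cells overexpressing P-gp are incubated with library compounds (lowest to highest concentration) for 72 h at 37 degrees C before a luminescent ATP viability read.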
SW480 rerep: A quantitative high throughput screen for small molecules that induce DNA re-replication in SW480 colon adenocarcinoma cells | SW480 DNA re-replication, Hoechst DNA content imaging, 48 h | Potency, µM (doses to about 46.1 µM), for the others: top-dose re-replication activation, actives largely listed as activators | 340,000 tested, 1.8% active; also: % of control where 0% means no effect; nearly all actives have a fitted effect of over 55% in size
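SW480 cells exposed to compounds for 48 hr at 37 C, 5% CO2, then Hoechst-stained 40 min. Nuclear DNA content imaged by fluorescence scanning (405 nm excitation, 500-530 nm emission); re-replication scored as increased high-intensity nuclei.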
ELG1 repair inh: qHTS screen for small molecules that inhibit ELG1-dependent DNA repair in human embryonic kidney (HEK293T) cells expressing luciferase-tagged ELG1. AID 504467, 2011. 330,000 tested, 2.3% active. HEK293T ELG1-luciferase reporter, luminescence, 16 h; DNA damage induced by 5-fluorouridine. Potency, µM (doses to about 46.1 µM), without a hit: top-dose activity change, negative = inhibition, usual class: inhibitors; also: % is scaled to controls: 0 for no effect and ±100 for the full control effect; nearly all actives have a fitted effect of over 55% in size
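Reporter activity after DNA damage by 5-fluorouridine is monitored. Compound-treated cells incubate 16 hr at 37 °C, then ONE-Glo is added for 30 min before luminescence reading.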
* marks the source's active call; other numbers are inactive results; i = inactive; ? = inconclusive; / = no result given. Calls follow the shape of the dose curve; as a rule, active = well fitted curve in the direction sought with a large enough effect; inconclusive = small, poorly fitted or top-dose-only effect, or another doubt; inactive = no such curve, though single readings can be large; an effect the other way counts as inactive or inconclusive. Potency is read from the fitted curve at half-maximal effect.

SMILES | KB-3-1 tox | MCF10A rerep | KB-V1 MDR tox | SW480 rerep | ELG1 repair inh
COCCN(C(=O)Cc1cccs1)C(C(=O)NCc1ccc(OC)cc1)c1ccc(C)cc1 (stereo not drawn) | i | 27% | ? | 1% | ?
Cc1cc(C)c(C)c(OCCCCn2cnc3ccccc3c2=O)c1 | i | ? | 23µM* | 12% | 3%
CCN(Cc1cc(OC)c(OC)c(OC)c1)C(=S)Nc1cccc(SC)c1 | i | 18% | ? | -9% | ?
O=C(c1c(O)c2ccccc2oc1=O)C1CCCCC1 | ? | ? | 15µM* | 7% | -8%
C(=N\Nc1nc2ccccc2[nH]1)/c1ccncc1 | i | ? | i | -7% | ?
CCc1cccc(C)c1NS(=O)(=O)c1ccc2c(c1)NC(=O)C(C)C(=O)N2 (stereo not drawn) | i | / | i | / | /
COc1ccc2c(c1)nc(SCC(=O)c1ccc(Br)s1)n2C | i | 15µM* | ? | ? | 1%
O=C(NCCc1csc(-c2ccc(F)cc2)n1)c1cccc(F)c1 | ? | / | i | / | /
C[C@H](CO)N1C[C@H](C)[C@@H](CN(C)Cc2ccc(Cl)c(Cl)c2)Oc2c(NS(=O)(=O)c3cccs3)cccc2C1=O | i | -6% | i | 0% | 5%
CCn1c2ccccc2c2n[nH]c(=S)nc21 | ? | -2% | 6.5µM* | -34% | 0%
N=c1c(C(=O)NC2CCCCC2)cc2c(=O)n3ccccc3nc2n1Cc1ccco1 | i | ? | i | 21µM* | -4%
Cc1ccc(NC(=O)[C@@H]2O[C@H](CO)[C@H](O)[C@H](O)[C@H]2O)cc1C(F)(F)F | i | / | i | / | /
O=C(/C=C/c1ccccc1Cl)c1ccc(O)cc1 | i | ? | ? | ? | ?
Cc1[nH]n(-c2ccccc2)c(=O)c1/C=N/Nc1nncc(-c2ccccc2)n1 | 7.3µM* | 3% | ? | 0% | ?
CCN(CC)c1nc(-c2ccccn2)nc(-c2ccccc2)c1C#N | ? | -6% | 16µM* | -45% | 12µM*
Cc1cc(N)cc(C)c1-c1c(Br)cc(N)cc1Br | 13µM* | ? | 16µM* | ? | /
CCCCCCn1c(SCCCC)nc2c1c(=O)[nH]c(=O)n2C | i | 5% | i | 0% | 1%
COc1ccc(C(=O)Nc2cc(C)nn2-c2ccc(C)cc2)cc1 | i | 0% | i | 2% | 9%
Nc1c2c(nc3ccccc13)CSCC2 | i | ? | i | -12% | /
CN(C)c1ncnc2c1ccn2C1OC(CO)C(O)C1O (stereo not drawn) | 0.82µM* | 2.3µM* | ? | 15µM* | /
COc1ccc(S(=O)(=O)NC(=O)C2(C)CCN2C(=O)CC2CCCC2)cc1 (stereo not drawn) | i | / | i | / | /
COC(CNc1ncnc2sc(-c3ccccc3)cc12)OC | i | 20% | i | 2% | -4%
CN(C)Cc1nc2ccccc2c(=O)n1Cc1nc(-c2cc3ccccc3o2)cs1 | ? | 7% | i | 0% | ?
Cc1cccnc1CN1CCN(C(=O)c2cc(COc3ccc4ncccc4c3)on2)CC1 | ? | ? | 6.5µM* | 3% | ?
O=C(CN1CCN(c2ccccc2O)CC1)NC(c1ccccc1)c1ccccc1 | i | -9% | 4.1µM* | -9% | ?
SMILES | KB-3-1 tox | MCF10A rerep | KB-V1 MDR tox | SW480 rerep | ELG1 repair inh
COc1ccc(N2CCN(C(CNC(=O)C(=O)NCCC3=CCCCC3)c3ccco3)CC2)cc1 (stereo not drawn) | i | 15% | 2.6µM* | 10% | 7%
C=CCOc1nc2c(c(=O)n(C)c(=O)n2C)n1Cc1ccccc1Cl | ? | ? | 7.3µM* | -3% | -14%
CN(C)c1ccc(/C=C2\Cc3ccccc3C2=O)cc1 | i | / | i | / | /
Cc1cc(NC(=O)c2ccc3c(c2)OCCO3)cc(-c2nc3ccccc3o2)c1O | i | / | i | / | /
CCOc1ccc(-n2c(SCC(=O)NCc3ccco3)nc3ccccc3c2=O)cc1 | i | -2% | i | -7% | -10%
O=C(NCCCCCCCN1CCCCCCC1)C(C1CCCCC1)C1CCCCC1 | ? | 2% | 3.3µM* | ? | /
O=C(OCCNc1nc(-c2ccccc2)nc2ccccc12)c1cccnc1 | i | 6% | ? | -17% | ?
CCCCn1c2ccccc2c2nnc(SCC(=O)Nc3ccc(NC(C)=O)cc3)nc21 | i | / | i | / | /
NNC(=O)c1ccc(COc2ccc([N+](=O)[O-])cc2)o1 | i | -1% | i | 19% | ?
COC(=O)c1ccccc1NC1=C/C(=N\S(=O)(=O)c2ccc(C(=O)O)cc2)c2ccccc2C1=O | ? | ? | 18µM* | 2.9µM* | ?
COc1cc(NCCCn2cnc3c(OCc4ccccc4)ncnc32)cc(OC)c1OC | i | 10% | i | -2% | /
Cc1ccc(NC(=O)c2ccc(Cl)c(N3C(=O)C=CC3=O)c2)cc1 | ? | 15µM* | ? | 13µM* | 13%
COc1ccccc1-c1nnc2sc(-c3ccc(N(C)C)cc3)nn12 | 0.29µM* | ? | 0.058µM* | ? | 7%
COc1ccc(Br)cc1/C=C/C(=O)c1ccc(NC(C)=O)cc1 | 4.1µM* | 6.5µM* | ? | 15µM* | 15µM*
CCOc1ccc(N(CC(=O)Nc2ccccc2C(=O)N2CCOCC2)S(=O)(=O)c2ccc(F)cc2)cc1 | i | 0% | 4.6µM* | 0% | -23%
COc1cccc(CNCc2ccco2)c1O | i | -12% | i | 5% | 4%
Cc1ccc(C(=O)COC(=O)c2cccc(NC(=O)c3ccc([N+](=O)[O-])cc3[N+](=O)[O-])c2)cc1 | ? | ? | 18µM* | 26% | ?
COc1ccc(N(C(=O)c2ccccc2C)S(=O)(=O)c2cccs2)cc1 | 0.82µM* | 1.2µM* | 1.3µM* | 2.6µM* | -23%
COc1ccc(/C=N/Nc2nonc2N)c(OC)c1 | ? | -4% | 4.1µM* | ? | 30%

Compound activity (PubChem BioAssay)
